From PubChem BioAssay (NCATS)
Values joined by “and” are separate entries in the source; they are usually repeats but may differ in a detail not shown here. Equal entries are not always repeated. Results filed as inconclusive are left out. Active and inactive are the calls of the source. Unless noted, calls follow the shape of the dose curve; as a rule, active = well fitted curve in the direction sought with a large enough effect; inconclusive = small, poorly fitted or top-dose-only effect, or another doubt; inactive = no such curve, though single readings can be large; an effect the other way counts as inactive or inconclusive.

Columns and labels:
[1] = AP1 Signaling Pathway (AID 357; active = well fitted curve in either direction with a large enough effect, not every such curve was filed as active;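 also: ME-180 reporter cells stimulated with EGF at its EC50 level; % is scaled to controls: 0 for no effect and ±100 for the full control effect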); conditions: ME-180 AP-1-bla reporter, EGF-induced, beta-lactamase ratio, 5 h; at 7.69 µM (top of the series) unless noted
Outline: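 First, ME-180 AP-1-bla cells were cultured overnight at 37 °C in low-serum Opti-MEM. Next, titrated compounds with EC50 EGF were incubated 5 hours. Finally, CCF4 was added for 2.5 hours and the 460/530 nm ratio recorded.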

[2] = molecular target: Cytochrome P450 1A2 (Homo sapiens) (UniProt P05177); assay: p450-cyp1a2 (AID 410; calls by dose curve; also: potency is read from the fitted curve at half-maximal effect)
Cytochrome P450 1A2 (Homo sapiens), sequence (P05177 whole entry, looked up): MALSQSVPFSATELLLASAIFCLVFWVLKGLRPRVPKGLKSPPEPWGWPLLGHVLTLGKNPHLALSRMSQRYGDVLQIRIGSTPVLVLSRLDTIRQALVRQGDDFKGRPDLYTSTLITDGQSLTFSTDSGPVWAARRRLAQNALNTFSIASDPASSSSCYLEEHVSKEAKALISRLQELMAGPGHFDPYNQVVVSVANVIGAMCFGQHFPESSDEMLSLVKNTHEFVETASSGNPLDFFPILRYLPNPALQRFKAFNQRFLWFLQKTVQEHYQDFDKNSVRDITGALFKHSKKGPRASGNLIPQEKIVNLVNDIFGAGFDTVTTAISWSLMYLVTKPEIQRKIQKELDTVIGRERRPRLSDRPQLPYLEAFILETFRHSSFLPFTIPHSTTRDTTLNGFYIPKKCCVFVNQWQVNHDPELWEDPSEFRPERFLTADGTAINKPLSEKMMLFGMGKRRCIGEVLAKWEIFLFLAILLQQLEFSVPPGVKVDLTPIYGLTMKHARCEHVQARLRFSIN
Outline: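 Read-out is luminescence from luciferin produced by CYP1A2 demethylation of Luciferin-ME (100uM, at Km). Detection reagent stopped the 60 min NADPH-dependent reaction; signals were normalized to 57 uM furafylline.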

[3] = NFAT Signaling Pathway (AID 444; active = well fitted curve in either direction with a large enough effect, not every such curve was filed as active;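 also: carbachol stimulus at about its EC50 of 1 µM final; % is scaled to controls: 0 for no effect and ±100 for the full control effect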); conditions: Jurkat NFAT-bla M1, carbachol, beta-lactamase ratio, 5 h; at 7.69 µM (top of the series) unless noted
Outline: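 Read-out: CCF4 FRET ratio (460 nm/530 nm) after 1 h RT dye loading, used for %activity and AC50 from titration series. Cells: Jurkat NFAT-β-lactamase/M1 line, treated with compound plus 1 uM carbachol for 5 h, 37 °C.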

[4] = Stat Signaling Pathway (AID 446; active = well fitted curve in either direction with a large enough effect, not every such curve was filed as active;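 also: ME-180 cervical cancer cells given 40 pM IL-6 alongside compound; SIE-controlled beta-lactamase reporter measured as 460/530 nm FRET emission ratio; % is scaled to controls: 0 for no effect and ±100 for the full control effect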); conditions: ME-180 (cervical carcinoma) SIE beta-lactamase reporter, IL-6 stimulated, 5 h; at 7.69 µM (top of the series) unless noted
Outline: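 Normalization used AC90 stimulation (300 pM IL-6) and AC90 inhibition (125 nM pan-JAK inhibitor at 40 pM IL-6). The underlying signal is SIE-driven beta-lactamase in ME-180 cells after 5 h IL-6 exposure with compound.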

[5] = molecular target: Glucocorticoid receptor (Homo sapiens) (UniProt P04150); assay: GR-GFP Redistribution (AID 450;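 active = compounds whose dose series gives a full or clear partial fitted curve of increased nuclear translocation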; also: potency is read from the fitted curve at half-maximal effect); conditions: U2OS GR-GFP nuclear translocation, laser cytometry, 2 h
Glucocorticoid receptor (Homo sapiens), sequence (P04150 whole entry, looked up, the tested form may be a part): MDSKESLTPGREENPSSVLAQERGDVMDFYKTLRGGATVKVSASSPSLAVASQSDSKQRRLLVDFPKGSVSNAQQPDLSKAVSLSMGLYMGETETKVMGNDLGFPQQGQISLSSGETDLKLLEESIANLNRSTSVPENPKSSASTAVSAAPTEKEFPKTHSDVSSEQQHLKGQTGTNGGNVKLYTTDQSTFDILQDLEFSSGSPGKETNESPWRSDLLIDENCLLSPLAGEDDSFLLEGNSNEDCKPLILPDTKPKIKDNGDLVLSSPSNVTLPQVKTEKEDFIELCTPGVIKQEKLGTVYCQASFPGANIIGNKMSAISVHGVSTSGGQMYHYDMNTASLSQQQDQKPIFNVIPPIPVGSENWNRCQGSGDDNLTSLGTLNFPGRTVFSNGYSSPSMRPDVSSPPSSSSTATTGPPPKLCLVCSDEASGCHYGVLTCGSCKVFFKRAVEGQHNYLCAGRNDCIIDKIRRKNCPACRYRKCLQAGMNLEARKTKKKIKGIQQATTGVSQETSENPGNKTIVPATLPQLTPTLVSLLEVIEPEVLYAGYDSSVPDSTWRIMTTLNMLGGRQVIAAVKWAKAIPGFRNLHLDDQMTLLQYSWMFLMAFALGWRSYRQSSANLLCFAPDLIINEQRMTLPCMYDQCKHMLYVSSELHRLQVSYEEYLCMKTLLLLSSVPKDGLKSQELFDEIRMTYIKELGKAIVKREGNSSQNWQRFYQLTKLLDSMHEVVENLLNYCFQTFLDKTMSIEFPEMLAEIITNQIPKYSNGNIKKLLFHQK

[6] = molecular target: Glucocorticoid receptor (Homo sapiens) (UniProt P04150); assay: GR-EFC Redistribution (AID 451; calls by dose curve; also: potency is read from the fitted curve at half-maximal effect); conditions: CHO-K1 GR-EFC translocation, beta-gal luminescence, 2 h
Outline: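 Translocation of GR-ED fusion to nuclear EA restores b-gal, read by luminescence after 1 h room-temperature detection. Engineered CHO-K1 biosensor cells, 1,000/well, exposed 2 h at 37 C to titrations up to 46 uM final.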

[7] = molecular target: Mitogen-activated protein kinase 10 (Mus musculus) (UniProt Q61831); assay: JNK3 AlphaScreen Assay (AID 530; active = well fitted curve in either direction with a large enough effect, not every such curve was filed as active;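 also: kinase came from lysate of stimulated human HepG2 cells; signal reports phosphorylation of biotinylated GST-cJun 1-79 at Ser73 with 10 µM ATP; % is scaled to controls: 0 for no effect and ±100 for the full control effect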)
Outline: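 Kinase buffer: 20 mM Tris-HCl pH 7.6, 10 mM MgCl2, 1 mM DTT, 0.1 mM Na3VO4, 0.01% Tween-20; ATP 10 uM. Substrate biotin-GST-cJun(1-79), enzyme from activated HepG2 lysates. Detection by Ser73 phospho-antibody AlphaScreen.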

[8] = molecular target: Cytochrome P450 3A4 (Homo sapiens) (UniProt P08684); assay: qHTS Assay for Inhibitors and Substrates of Cytochrome P450 3A4 (AID 884); also: % is scaled to controls: 0 for no effect and ±100 for the full control effect; nearly all actives have a fitted effect of over 50% in size
Cytochrome P450 3A4 (Homo sapiens), sequence (P08684 whole entry, looked up): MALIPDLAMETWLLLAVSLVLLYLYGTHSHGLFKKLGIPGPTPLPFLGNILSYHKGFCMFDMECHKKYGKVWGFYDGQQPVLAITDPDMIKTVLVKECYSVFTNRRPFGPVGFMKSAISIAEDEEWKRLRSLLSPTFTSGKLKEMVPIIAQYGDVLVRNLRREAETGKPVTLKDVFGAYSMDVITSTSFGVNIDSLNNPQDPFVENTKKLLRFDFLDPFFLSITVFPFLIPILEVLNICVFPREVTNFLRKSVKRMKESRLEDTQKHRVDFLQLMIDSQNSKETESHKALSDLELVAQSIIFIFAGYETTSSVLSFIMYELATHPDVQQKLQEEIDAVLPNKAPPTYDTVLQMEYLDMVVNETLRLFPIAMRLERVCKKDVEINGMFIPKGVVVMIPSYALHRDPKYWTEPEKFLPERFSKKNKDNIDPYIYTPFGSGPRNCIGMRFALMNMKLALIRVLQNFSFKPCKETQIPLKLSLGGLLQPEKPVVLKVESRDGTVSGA
Outline: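 Luminescent readout of luciferin produced by CYP3A4 (20 nM) dealkylation of Luciferin-PPXE, 25 uM (its KM). NADPH-driven reaction ran 60 min at RT after 10 min compound preincubation; data scaled to 57 uM ketoconazole as 100% inhibition.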

[9] = Confirmation and Secondary Assay for Modulators of Hemoglobin Beta Chain Splicing at IVS2 705 locus (AID 930);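 also: HeLa cells stably expressing the EGFP-705 splicing reporter; GFP fluorescence per well restored by corrected splicing of the IVS2-705 intron in EGFP; % of control where 0% means no effect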
Outline: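 First, HeLa EGFP-705 cells are seeded at 500/well in Optimem with 2% FCS and left overnight. Next, compound or DMSO is added for 2 days. Finally wells are laser-scanned and total peak GFP intensity scored.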

[10] = qHTS Assay for Lipid Storage Modulators (AID 1519; calls by dose curve); conditions: Drosophila S3 cells, BODIPY lipid droplet/cell ratio, laser cytometry, cells loaded with oleic acid
Outline: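 Cells seeded at 5,000 per well were treated with compounds over a concentration series and loaded with oleic acid (400 uM, as added). Lipid droplet fluorescence (488 nm excitation, 500-530 nm channel) was read by laser-scanning cytometry and normalized to 20 uM Triacsin C.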

[11] = molecular target: Ubiquitin carboxyl-terminal hydrolase 1 (Homo sapiens) (UniProt O94782); assay: Inhibitors of USP1/UAF1: Pilot qHTS (AID 504865); also: nearly all actives have a fitted effect of over 35% in size; also: potency is read from the fitted curve at half-maximal effect
Ubiquitin carboxyl-terminal hydrolase 1 (Homo sapiens), sequence (O94782 whole entry, looked up): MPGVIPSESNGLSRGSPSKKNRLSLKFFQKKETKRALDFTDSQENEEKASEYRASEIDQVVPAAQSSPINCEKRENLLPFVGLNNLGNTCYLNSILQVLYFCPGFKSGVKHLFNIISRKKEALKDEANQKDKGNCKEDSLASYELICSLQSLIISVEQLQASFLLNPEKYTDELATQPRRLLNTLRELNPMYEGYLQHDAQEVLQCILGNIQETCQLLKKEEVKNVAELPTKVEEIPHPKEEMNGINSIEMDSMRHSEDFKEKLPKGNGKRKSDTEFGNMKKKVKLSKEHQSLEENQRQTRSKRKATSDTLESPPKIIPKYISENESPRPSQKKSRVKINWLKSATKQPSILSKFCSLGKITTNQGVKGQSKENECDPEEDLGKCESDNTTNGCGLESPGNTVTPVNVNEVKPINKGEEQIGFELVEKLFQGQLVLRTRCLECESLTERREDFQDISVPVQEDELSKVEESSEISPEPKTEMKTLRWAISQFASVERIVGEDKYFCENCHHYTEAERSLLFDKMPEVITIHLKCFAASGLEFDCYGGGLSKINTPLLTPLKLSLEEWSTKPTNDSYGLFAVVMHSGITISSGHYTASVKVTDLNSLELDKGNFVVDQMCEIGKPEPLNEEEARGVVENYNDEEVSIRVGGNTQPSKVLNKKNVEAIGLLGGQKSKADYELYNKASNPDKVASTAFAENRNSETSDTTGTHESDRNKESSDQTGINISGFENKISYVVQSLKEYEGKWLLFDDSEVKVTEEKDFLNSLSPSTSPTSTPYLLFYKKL
Outline: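 In 50mM HEPES pH 7.8 containing 0.5mM EDTA, 1mM TCEP, 0.1 mg/ml BSA and 0.01% Tween-20, 1nM USP1/UAF1 is exposed to compound for 15 min, then Ub-Rho (150nM final) is added and fluorescence is read over time.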

[12] = molecular target: Cytochrome P450 3A4 (Homo sapiens) (UniProt P08684); assay: qHTS Assay for Activators of Cytochrome P450 3A4 (AID 885); also: nearly all actives have a fitted effect of over 65% in size
Outline: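 Human CYP3A4 dealkylates Luciferin-PPXE to luciferin, which luciferase detection converts to light. Substrate was at its KM (25uM), buffer 200mM KPO4, reaction 60 min at RT.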

[13] = molecular target: ATP-dependent 6-phosphofructokinase (Trypanosoma brucei brucei) (UniProt O15648); assay: qHTS Assay to Find Inhibitors of T. brucei phosphofructokinase: hit validation (AID 492961)
ATP-dependent 6-phosphofructokinase (Trypanosoma brucei brucei), sequence (O15648 whole entry, looked up): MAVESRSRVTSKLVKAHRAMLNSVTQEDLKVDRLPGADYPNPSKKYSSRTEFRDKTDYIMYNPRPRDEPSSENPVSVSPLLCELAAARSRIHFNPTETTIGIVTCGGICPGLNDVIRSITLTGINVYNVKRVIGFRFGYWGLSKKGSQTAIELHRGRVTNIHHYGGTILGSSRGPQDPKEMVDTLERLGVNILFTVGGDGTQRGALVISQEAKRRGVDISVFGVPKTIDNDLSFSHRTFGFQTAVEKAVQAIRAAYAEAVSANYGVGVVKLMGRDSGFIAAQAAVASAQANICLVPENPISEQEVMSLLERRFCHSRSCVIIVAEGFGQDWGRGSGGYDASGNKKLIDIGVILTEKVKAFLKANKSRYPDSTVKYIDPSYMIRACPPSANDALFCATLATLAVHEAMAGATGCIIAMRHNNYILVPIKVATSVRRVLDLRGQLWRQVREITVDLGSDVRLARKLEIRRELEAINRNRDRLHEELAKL
Outline: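 In this biochemical qHTS validation, titrated compounds were tested against 1.25 nM PFK with 0.1 mM ATP and 0.5 mM F6P. Percent activity came from controls lacking or containing enzyme.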

[14] = S16 Schwann cell PMP22 intronic element beta-lactamase assay (AID 624044; calls by dose curve;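 also: 0% = DMSO and -100% = potassium clavulanate positive control; nearly all actives have a fitted effect of over 15% in size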)
Outline: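 Beta-lactamase reporter under a PMP22 intronic regulatory element in stable S16 rat Schwann cells; 24 h compound exposure. 460 nm blue signal normalized between DMSO (0%) and potassium clavulanate, with 535 nm FRET tracking viability; curves classed by r2 and response.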

[15] = Primary qHTS for small molecule stabilizers of the endoplasmic reticulum resident proteome: Secreted ER Calcium Modulated Protein (SERCaMP) assay (AID 1508630); also: % is scaled to controls: 0 for no effect and ±100 for the full control effect
Outline: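 The SH-SY5Y reporter protocol was run at 3 concentrations up to 38.3 uM (primary) or 11 concentrations (follow-up): 16 h compound, 100 nM thapsigargin for 4 h, then extracellular luciferase luminescence.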

[16] = test system: ATS189; assay: qHTS profiling for inhibitors of Plasmodium falciparum proliferation (AID 504749); also: nearly all actives have a fitted effect of over 60% in size; also: potency is read from the fitted curve at half-maximal effect;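 as to activity, negative = inhibition: 0% = DMSO vehicle and full inhibition = artemisinin control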; conditions: P. falciparum in erythrocytes, SYBR Green DNA, 72 h; series mostly up to 12.8 µM
Outline: (§1)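 In a 72 h erythrocytic culture (37 C, humidified, 5% CO2) at 2.5% hematocrit and 0.3% starting parasitemia, compounds were tested; SYBR Green I in detergent lysis buffer stained parasite DNA overnight.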

[17] = test system: ATS95; assay: as above; conditions: P. falciparum in erythrocytes, SYBR Green DNA, 72 h; series mostly up to 12.8 µM
Outline: as §1

[18] = test system: CP185; assay: as above; conditions: P. falciparum in erythrocytes, SYBR Green DNA, 72 h; series mostly up to 12.8 µM
Outline: as §1

[19] = test system: CP201; assay: as above; conditions: P. falciparum in erythrocytes, SYBR Green DNA, 72 h; series mostly up to 12.8 µM
Outline: as §1

[20] = test system: CP211; assay: as above; conditions: P. falciparum in erythrocytes, SYBR Green DNA, 72 h; series mostly up to 12.8 µM
Outline: as §1

[21] = test system: CP238; assay: as above; conditions: P. falciparum in erythrocytes, SYBR Green DNA, 72 h; series mostly up to 12.8 µM
Outline: as §1

[22] = test system: CP256; assay: as above; conditions: P. falciparum in erythrocytes, SYBR Green DNA, 72 h; series mostly up to 12.8 µM
Outline: as §1

[23] = test system: CP262; assay: as above; conditions: P. falciparum in erythrocytes, SYBR Green DNA, 72 h; series mostly up to 12.8 µM
Outline: as §1

[24] = test system: CP266; assay: as above; conditions: P. falciparum in erythrocytes, SYBR Green DNA, 72 h; series mostly up to 28.7 µM
Outline: as §1

[25] = test system: CP297; assay: as above; conditions: P. falciparum in erythrocytes, SYBR Green DNA, 72 h; series mostly up to 12.8 µM
Outline: as §1

[26] = test system: CP305; assay: as above; conditions: P. falciparum in erythrocytes, SYBR Green DNA, 72 h; series mostly up to 12.8 µM
Outline: as §1

[27] = test system: CP325; assay: as above; conditions: P. falciparum in erythrocytes, SYBR Green DNA, 72 h; series mostly up to 12.8 µM
Outline: as §1

[28] = test system: CP335; assay: as above; conditions: P. falciparum in erythrocytes, SYBR Green DNA, 72 h; series mostly up to 12.8 µM
Outline: as §1

[29] = test system: DFO2036; assay: as above; conditions: P. falciparum in erythrocytes, SYBR Green DNA, 72 h; series mostly up to 12.8 µM
Outline: as §1

[30] = test system: DIV17; assay: as above; conditions: P. falciparum in erythrocytes, SYBR Green DNA, 72 h; series mostly up to 12.8 µM
Outline: as §1

[31] = test system: ECU; assay: as above; conditions: P. falciparum in erythrocytes, SYBR Green DNA, 72 h; series mostly up to 12.8 µM
Outline: as §1

[32] = test system: FAB9; assay: as above; conditions: P. falciparum in erythrocytes, SYBR Green DNA, 72 h; series mostly up to 12.8 µM
Outline: as §1

[33] = test system: HB3; assay: as above; conditions: P. falciparum in erythrocytes, SYBR Green DNA, 72 h; series mostly up to 12.8 µM
Outline: as §1

[34] = test system: ICS; assay: as above; conditions: P. falciparum in erythrocytes, SYBR Green DNA, 72 h; series mostly up to 12.8 µM
Outline: as §1

[35] = test system: JCK; assay: as above; conditions: P. falciparum in erythrocytes, SYBR Green DNA, 72 h; series mostly up to 12.8 µM
Outline: as §1

[36] = test system: PC15; assay: as above; conditions: P. falciparum in erythrocytes, SYBR Green DNA, 72 h; series mostly up to 12.8 µM
Outline: as §1

[37] = test system: PC26; assay: as above; conditions: P. falciparum in erythrocytes, SYBR Green DNA, 72 h; series mostly up to 12.8 µM
Outline: as §1

[38] = test system: PC49; assay: as above; conditions: P. falciparum in erythrocytes, SYBR Green DNA, 72 h; series mostly up to 12.8 µM
Outline: as §1

[39] = test system: SC27B; assay: as above; conditions: P. falciparum in erythrocytes, SYBR Green DNA, 72 h; series mostly up to 12.8 µM
Outline: as §1

[40] = test system: TAB109; assay: as above; conditions: P. falciparum in erythrocytes, SYBR Green DNA, 72 h; series mostly up to 12.8 µM
Outline: as §1

[41] = test system: TAB113; assay: as above; conditions: P. falciparum in erythrocytes, SYBR Green DNA, 72 h; series mostly up to 12.8 µM
Outline: as §1

[42] = test system: W2; assay: as above; conditions: P. falciparum in erythrocytes, SYBR Green DNA, 72 h; series mostly up to 12.8 µM
Outline: as §1

CC(=O)Oc1ccccc1C(=O)Oc1ccccc1C(=O)O
-5.13% and 0.698%: max response ([10]; measured here: lipid channel max response)
-2.66% and 0.474%: max response ([10]; measured here: cell count channel max response)
inactive: activity change, negative = inhibition [1] 6.88% [at 17.2 µM] | activity change, negative = inhibition [3] 3.91% [at 17.2 µM] | activity, negative = inhibition [4] 8.87% [at 17.2 µM] | Potency [5] > 20.6 µM | Potency [6] > 20.6 µM | Potency [7] | Potency [8] | outcome [9] | activity change, negative = inhibition ([10]; at 25.7 µM (top of the series)) -1.86% | activity change, negative = inhibition ([10]; at 57.5 µM (top of the series)) -0.43% | Potency [11]
active: Potency [2] 12.6 µM

COc1cc(/C=C/C(=O)/C=C(O)/C=C/c2ccc(O)c(OC)c2)ccc1O
inactive: Potency [12] | outcome [13] | outcome [14] | outcome [15] | Potency [16] | Potency [17] | Potency [18] | Potency [19] | Potency [20] | Potency [21] | Potency [22] | Potency [23] | Potency [24] | Potency [26] | Potency [27] | Potency [28] | Potency [29] | Potency [31] | Potency [32] | Potency [33] | Potency [35] | Potency [36] | Potency [38] | Potency [39] | Potency [40] | Potency [41]
active: Potency [11] 12.6 µM and 31.6 µM | Potency [25] 15.1 µM | Potency [30] 12 µM | Potency [34] 10 µM | Potency [37] 12 µM | Potency [42] 15.1 µM
